Compounds with a hit are over-represented: about 6.6% of the library has one in this group of screens.
Gli-Sufu antag: antagonists of Gli-Sufu signaling; Sufu-KO-LIGHT fibroblasts, Gli luciferase reporter luminescence; inhibition, % at 5 µM; actives 0.74% (n = 340,000);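 active = inhibition above about 55%, limit read from the data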;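 note: 0% = DMSO-treated cells and 100% = wells with medium but no cells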
Mdm2 MdmX PPI: human Mdm2/MdmX binding inhibition; actives 3% (n = 330,000); inhibition, % at 8 µM; SaOS-2 split-luciferase Mdm2/MdmX complementation, luminescence; AID 485346; O15151+Q00987;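 active = inhibition of at least 50% at 8 µM in the primary screen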
CSC inhib: blocks cancer stem cells | cancer stem cell-like cells viability, luminescence | inhibition, % at 7.5 µM | actives 1.1% (n = 300,000) | AID 2717; in the data active = inhibition above about 75%; tested in HMLE shEcad cells
Beta apoptosis: beta cell apoptosis inhibition; INS-1E cytokine-induced death, ATP luminescence, 48 h; percent of positive-control rescue, neutral wells zero; protection from apoptosis, % (concentration not given with the values); actives 0.8% (n = 300,000); AID 435005;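 active = Every replicate reaches about 75%, or at least half do and their mean reaches it too, limit read from the data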;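 note: 0% = cytokine-treated negative control wells and 100% = positive control rescue; higher means more ATP so stronger rescue from cytokine killing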
MPTP inh: blocks calcium-induced mitochondrial swelling | isolated mouse mitochondria, Ca2+ swelling absorbance, 30 min | inhibition, % at 10 µM | AID 602449 | actives 1.4% (n = 360,000);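 active = inhibition of 50% or more, scaled per plate between neutral and stimulator controls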;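 note: 0% = DMSO wells given calcium and 100% = 1 mM EGTA wells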
NR3A LBD binder: modulators (binders) of human NR3A ligand-binding domain; NR3A LBD differential scanning fluorimetry, Tm shift; 0% = protein alone, 100% = glycine-bound protein; Tm shift relative to glycine control, % at 25 µM; actives 2.5% (n = 340,000); AID 1259313;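 active = melting temperature shift of at least 10% of the positive control shift, at one fixed dose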
MPTP counter: membrane potential counter-screen of mitochondrial pore inhibitors; shares compounds with MPTP inh; isolated mitochondria, Rhodamine 123 fluorescence; inhibition, % at 10 µM; actives 78% (n = 5,000); in the data active = inhibition above about 22%;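 note: 0% = DMSO vehicle and 100% = positive control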
Starred values were filed as active, the others as inactive; . = no result given.

SMILES	Gli-Sufu antag	Mdm2 MdmX PPI	CSC inhib	Beta apoptosis	MPTP inh	NR3A LBD binder	MPTP counter
O=C(O/C(=C/c1ccccc1)C(F)(F)F)c1ccccc1	-2	.	.	.	-2	2	.
CC(C)CN1C(=O)c2ccc(C(=O)Nc3ccncc3)cc2C1=O	3	0	2	1	60*	0	70*
Cc1[nH]n(-c2ccccc2)c(=O)c1C=Nc1cccc(F)c1	0	-37	-1	5	2	1	.
C=C(C)[C@H]1CC=C(C(=O)O)CC1	.	.	.	.	.	2	.
CCC(C)NC(=O)c1ccc2c(Cl)c3c(nc2c1)CCC3 (stereo not drawn)	-14	-76	-10	1	3	-1	.
Cc1cccc(-n2nc3c(c2NC(=O)c2ccco2)CS(=O)C3)c1C (stereo not drawn)	7	-4	4	-2	1	-1	.
Cc1cc(=O)[nH]c(SCC(=O)Nc2nc(-c3ccccc3)cs2)n1	25	26	-6	.	2	-4	.
Oc1ccc(Br)cc1/C=N/Nc1nc(N2CCCCC2)nc(N2CCOCC2)n1	-1	37	2	7	.	-2	.
CC1(Cc2ccc(OC(F)(F)F)cc2)C(=O)Nc2c(Cl)ccc(Cl)c21 (stereo not drawn)	.	.	.	.	1	.	.
Cn1nccc1C(=O)NC1CCCc2c1cnn2-c1ccc(C(C)(C)C)cc1 (stereo not drawn)	76*	20	-6	116*	98*	16*	103*
O=C(CSc1nnc2n1CCCN2C(=S)Nc1ccc(Cl)cc1)c1ccccc1	-1	-9	20	-5	84*	5	89*
O=C1NC(=S)S/C1=C\c1cc2ccccc2nc1N1CCCCC1	6	45	114*	20	73*	-1	67*
CCCNC(=O)C1(C)CCN(Cc2cc(-c3ccccc3)on2)C1 (stereo not drawn)	.	.	.	.	0	.	.
CCCCOc1ccc(S(=O)(=O)Nc2cccnc2)cc1	10	15	-2	14	72*	-2	59*
O=C(Nc1c(F)cc(F)cc1Br)c1cc(-c2ccc(O)cc2)on1	-29	17	37	20	92*	-8	23*
CN(C)c1ccc(CNC(=O)/C=C/[C@H]2O[C@@H](n3ccc(=O)[nH]c3=O)[C@H](O)[C@@H]2O)cc1	.	.	.	.	0	.	.
Cc1ccc(S(=O)(=O)CCc2nnc(NC(=O)c3cnccn3)s2)cc1	-18	1	11	-1	-2	-10	.
O=C(N/N=C/c1cccc(Oc2ccccc2)c1)c1cccc(Br)c1	41	18	68	5	67*	1	75*
CCOC(=O)CN(C(=O)CSc1nnnn1C)c1ccccc1	0	22	-16	-6	-1	-4	.
CCOC(=O)COn1c(=O)c(-c2ccc(OC)cc2)[n+]([O-])c2ccccc21	20	2	-11	0	0	-7	.
Cc1cc(C(=O)NC2CCCc3c2cnn3-c2cccc(C)c2C)n(C)n1 (stereo not drawn)	81*	5	18	112*	90*	1	108*
O=C(Nc1cccc(Cl)c1)c1cc(S(=O)(=O)NCCc2ccc(Cl)cc2)ccc1F	-9	25	60	-13	70*	32*	71*
COc1ccc(/C=N/n2cnc3c([nH]c4ccc(C)cc43)c2=O)cc1CN1CCCC1	16	19	0	14	-1	-1	.
Oc1c(C=C2N=c3ccccc3=N2)sc(=S)n1C1CCCC1	1	-24	-3	.	83*	-2	50*
O=C(/C(N=Nc1cccc(C(F)(F)F)c1)=C(/O)c1cccs1)C(F)(F)F	0	40	140*	23	86*	17*	82*
SMILES	Gli-Sufu antag	Mdm2 MdmX PPI	CSC inhib	Beta apoptosis	MPTP inh	NR3A LBD binder	MPTP counter
O=C(Nn1c(C2CCCCC2)nc2ccccc2c1=O)c1ccc(Cl)c([N+](=O)[O-])c1	0	-5	17	3	72*	3	83*
COC(=O)CSc1nnc(NC(=O)/C=C\c2ccc3c(c2)OCO3)s1	0	12	27	-5	0	1	.
COc1cccc(-c2nc(-c3ccccc3)no2)c1	-113	-234	-8	-1	3	2	.
O=c1[nH]nc(Cc2ccc(-c3cccc(Cl)c3)o2)c2ccccc12	30	2	.	3	84*	-16	83*
Cc1[nH]n(-c2ccccc2)c(=O)c1C=Nc1ccc(S(=O)(=O)N=C(N)N)cc1	-9	-13	-4	-1	2	0	.
N#Cc1cc(C(=O)c2cc(Br)ccc2O)cn(Cc2ccccc2)c1=O	-2	25	-1	16	52*	0	77*
O=C(Nc1cccc([N+](=O)[O-])c1)Nc1ccc2c(c1)OCCO2	-96	-130	-6	5	62*	29*	91*
Cc1cc2c(NC(=O)Nc3ccc(C(F)(F)F)cc3)cccc2nn1	9	35	-9	13	86*	4	85*
O=C(COc1ccc(Br)cc1)Nc1ccc(NC(=O)c2ccccc2)cc1	-34	-10	1	-1	2	0	.
O=C(Cc1ccccc1)NCC(=O)N1CCN(c2ccccc2F)CC1	-8	0	18	-3	0	-8	.
NC(=O)COC(=O)CCSc1ccc(Cl)cc1	9	-16	22	-4	0	-2	.
COc1ccccc1CCc1nnc(CCC(=O)N(C)Cc2cccc3cnccc23)o1	-11	-25	-18	0	3	0	.
Cc1nc2ccc(S(=O)(=O)Nc3cccc(-c4nc5cccnc5s4)c3C)cc2s1	2	9	22	2	98*	-7	88*
C#CCOCCOCCOCCNc1nc(N2CCN(C(=O)C([C@@H](C)O)n3cc([C@@H](N)CCCCN)nn3)CC2)nc(N2CCN(C(=O)[C@H](CCCN=C(N)N)n3cc(C(N)[C@@H](C)CC)nn3)CC2)n1 (stereo partly drawn)	-6	14	.	-16	-2	0	.
C(=C\c1ccccc1)/CN1CCN(C(c2ccnc3ccccc23)c2nnnn2C2CCCC2)CC1 (stereo not drawn)	.	.	.	.	0	.	.
Cc1cc(Br)ccc1NC(=S)Nc1cccc([N+](=O)[O-])c1	0	-16	-3	0	97*	-3	91*
Cn1c(COc2ccc(Cl)cc2)nnc1SCC(=O)NC1CCCC1	-15	6	.	4	1	-3	.
CCOc1ccc(S(=O)(=O)Nc2cccc(N(C)S(C)(=O)=O)c2)cc1	33	14	-9	16	95*	0	42*
Cc1ccc(C)c(NC(=O)CSc2nc3nc(-c4cccs4)cc(C(F)(F)F)c3c(=O)[nH]2)c1	8	45	96*	11	77*	9	61*
CSc1cccc(NC(=O)Nc2ccc(Cl)cc2)c1	-20	6	12	17	88*	29*	104*
O=C(/C=C/c1ccc(Br)cc1)NC(=O)c1ccccc1O	-40	-98	-12	-8	102*	3	88*
COc1ccc(S(=O)(=O)NC(=O)C2(C)CCN2C(=O)Cc2cc(F)ccc2F)cc1 (stereo not drawn)	.	.	.	.	0	.	.

Source: PubChem (several laboratories)
